Assay results reported in the supplement of paper PMC12669032.
Values without a mark were called inactive.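 The calls were made as follows: active = AUC reduced over 20% with Padj below 0.05 in at least 2 of 3 replicates; inactive = otherwise.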

Columns and labels:
Test in all cases: growth AUC relative to DMSO control (median of replicates) (fraction); higher = more growth (less inhibition), active = hit call of the paper
Conditions in all cases: 20 µM; 24 h
Akkermansia muciniphila = test system: Akkermansia muciniphila
Outline: (§1)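 For each compound at 20 µM (1% DMSO), gut bacterial monocultures seeded at OD600 0.05 grew anaerobically in mGAM at 37 °C in round-bottom 96-well plates. Hourly OD600 readings over 24 h gave growth curves whose minimum OD was set to 0. Area under these curves was normalised to the plate median of solvent-only wells, or to row and column medians on the industrial chemical plate. Values are medians of three biological replicates grown on separate days.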

Bacteroides caccae = test system: Bacteroides caccae
Outline: as §1

Bacteroides clarus = test system: Bacteroides clarus
Outline: as §1

Bacteroides dorei = test system: Bacteroides dorei
Outline: as §1

Bacteroides stercoris = test system: Bacteroides stercoris
Outline: as §1

[1] = test system: Bacteroides thetaiotaomicron
Outline: as §1

Bacteroides uniformis = test system: Bacteroides uniformis
Outline: as §1

[2] = test system: Bifidobacterium longum subsp. longum
Outline: as §1

Clostridium difficile = test system: Clostridium difficile
Outline: as §1

Collinsella aerofaciens = test system: Collinsella aerofaciens
Outline: as §1

Coprococcus comes = test system: Coprococcus comes
Outline: as §1

Escherichia coli ED1a = test system: Escherichia coli ED1a
Outline: as §1

Escherichia coli IAI1 = test system: Escherichia coli IAI1
Outline: as §1

Eubacterium rectale = test system: Eubacterium rectale
Outline: as §1

[3] = test system: Fusobacterium nucleatum subsp. animalis
Outline: as §1

Lactobacillus gasseri = test system: Lactobacillus gasseri
Outline: as §1

Lactobacillus paracasei = test system: Lactobacillus paracasei
Outline: as §1

Odoribacter splanchnicus = test system: Odoribacter splanchnicus
Outline: as §1

[4] = test system: Parabacteroides distasonis
Outline: as §1

Parabacteroides merdae = test system: Parabacteroides merdae
Outline: as §1

Structure (SMILES)	growth AUC (Akkermansia muciniphila)	growth AUC (Bacteroides caccae)	growth AUC (Bacteroides clarus)	growth AUC (Bacteroides dorei)	growth AUC (Bacteroides stercoris)	growth AUC [1]	growth AUC (Bacteroides uniformis)	growth AUC [2]	growth AUC (Clostridium difficile)	growth AUC (Collinsella aerofaciens)	growth AUC (Coprococcus comes)	growth AUC (Escherichia coli ED1a)	growth AUC (Escherichia coli IAI1)	growth AUC (Eubacterium rectale)	growth AUC [3]	growth AUC (Lactobacillus gasseri)	growth AUC (Lactobacillus paracasei)	growth AUC (Odoribacter splanchnicus)	growth AUC [4]	growth AUC (Parabacteroides merdae)
FC(F)(F)/N=C1\SC(=Nc2ccccc2)N(c2ccccc2)\C1=N\C(F)(F)F	0.949	0.933	0.96	0.947	0.925	1.01	0.924	1.03	0.984	0.907	0.983	0.962	0.96	1.3	0.653	0.903	1.09	1.13	0.949	0.908
C=CCOC(Cn1ccnc1)c1ccc(Cl)cc1Cl (stereo not given)	0.972	0.944	0.96	0.959	1.12	0.983	0.941	1.05	0.926	0.873	0.0723 (active)	0.986	0.967	0.0607 (active)	0.938	0.851	0.969	0.882	0.847	0.919
CCOCN(C(=O)C(=O)O)c1c(C)cccc1CC	0.978	1.01	0.989	1.02	1.02	1.01	1.01	1.01	0.986	1.02	1.01	1	0.996	0.989	1.03	0.989	1.05	0.991	1.02	1.01
COc1ccccc1C(=O)NS(=O)(=O)c1ccc(C(=O)NC2CC2)cc1	0.895	1.01	0.994	1	1.03	0.954	0.999	0.954	0.985	1.02	0.995	1.03	1.02	0.97	1.01	1.21	1	0.989	1.03	1.01
O=C(O)C1(C(=O)Nc2ccc(Cl)cc2Cl)CC1	1.06	1.06	0.956	1.05	1.1	1.03	1.04	0.998	1.01	1.01	1.01	1.02	1.02	0.98	1.03	0.955	0.999	0.994	0.909	1.01
CCOC(=O)C(C)Oc1ccc(Oc2cnc3cc(Cl)ccc3n2)cc1 (stereo not given)	1.01	0.978	0.953	0.942	1.01	0.992	0.932	1.06	1.03	1.02	1.01	0.997	1.04	1.09	1.03	1.04	0.95	1.02	0.971	0.956
O=[N+]([O-])c1ccc(O)cc1	1.02	1.01	0.994	1.01	1.11	1.02	1.01	0.96	1.02	1.05	0.973	1.01	0.994	0.994	0.979	0.985	0.987	1.01	0.99	0.99
COCC(=O)N(c1c(C)cccc1C(=O)O)C(C)C(=O)O (stereo not given)	0.834	1.02	0.979	1.01	0.917	0.967	0.974	0.907	1.04	1	1.01	0.986	0.978	0.949	0.879	1.07	0.734	1.1	1.01	0.989
COC(=O)C(C)Oc1ccc(Cl)cc1C (stereo not given)	0.866	0.999	0.996	1	1.15	1	1	1	0.974	1.04	1.04	0.991	1	0.997	1.03	1.06	1.01	1.02	1.02	1.05
O=[N+]([O-])c1ccc(Oc2c(Cl)cc(Cl)cc2Cl)cc1	0.832	1.02	0.907	1.01	1.07	0.971	0.914	0.985	1.02	0.935	0.95	1.01	1.03	1.02	1.05	0.874	1.05	1.03	0.623 (active)	0.899
COC(=O)c1cccc(C)c1S(=O)(=O)NC(=O)Nc1nc(OCC(F)(F)F)nc(N(C)C)n1	0.973	0.963	0.995	1.01	1.01	0.985	0.981	0.992	0.987	1.01	0.967	0.992	0.997	0.963	0.956	1.05	0.936	0.997	1.02	0.99
CC(C)N(C)S(=O)(=O)NC(=O)c1cc(-n2c(=O)cc(C(F)(F)F)[nH]c2=O)c(F)cc1Cl	0.971	0.993	0.983	0.967	1.1	1	1.03	0.962	0.982	0.953	0.971	0.995	1	0.959	1.08	1.03	0.893	1.03	0.961	1.02
CCC/C(=N\OCC)C1=C(O)CC(C2CCCSC2)CC1=O (stereo not given)	1.22	0.946	1.01	0.936	0.999	1.04	0.974	1.04	1.01	0.993	1.03	0.988	1.01	1.14	1.03	0.907	0.986	1.01	0.81	1.04
CC(C)N(C(=O)CS(=O)CC(=O)O)c1ccc(F)cc1 (stereo not given)	0.994	0.965	0.94	0.969	0.988	0.987	0.958	1.03	1.01	1	0.957	1	0.941	0.829	0.969	1.01	0.97	1.06	1.08	0.977
CCc1cccc(C)c1NC(=O)CS(=O)(=O)[O-].[Na+]	0.926	1.03	0.962	1.03	0.937	1.01	0.991	0.975	1.06	1.11	0.996	0.954	0.983	0.974	0.945	1.04	0.949	1.01	1.02	0.989
